Data on nine compounds can be found in PubChem BioAssay.

The nature of experiment [1]: small molecules captured by biotinylated probe aFSTL3 – biochemical, small-molecule microarray, fluorescence 635/667, stem cell growth factor project, primary screen (AID 1064).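 Further: measures binding of the biotinylated anti-FSTL3 antibody to printed compounds.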 To be noted: higher = more signal.
Experiment [2] is described as follows: binders from COS7 lysate, DM2A8 probe, primary screen, torsin A project, cell lysate, small-molecule microarray, fluorescence 635/667 (AID 1065). To be noted: higher = more signal, COS7 lysate expressing mutant human TOR1A.
The nature of experiment [3]: small molecules captured by biotinylated probe aFGF2 – biochemical, small-molecule microarray, fluorescence 635/667, stem cell growth factor project, primary screen (AID 1067).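 Further: measures binding of biotinylated aFGF2 protein to printed compounds on slides; z-score merges feature fluorescence and signal-to-noise across triplicate slides.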 To be noted: higher = more signal.
Experiment [4] is described as follows: small molecules captured by biotinylated probe aFGF10 – biochemical, small-molecule microarray, fluorescence 635/667, stem cell growth factor project, primary screen (AID 1071).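 Further: score merges 667 nm spot intensity and signal to noise from triplicate slides.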 To be noted: higher = more signal.
In experiment [5] the target is Neurogenic locus notch homolog protein 2 (Homo sapiens) (UniProt Q04721). Briefly: small molecules binding Notch2 protein – biochemical, small-molecule microarray, 635 nm fluorescence, stem cell growth factors, primary screen (AID 1073). To be noted: higher = more signal.
Chain of Neurogenic locus notch homolog protein 2 (Homo sapiens) (Q04721 whole entry, looked up, canonical isoform): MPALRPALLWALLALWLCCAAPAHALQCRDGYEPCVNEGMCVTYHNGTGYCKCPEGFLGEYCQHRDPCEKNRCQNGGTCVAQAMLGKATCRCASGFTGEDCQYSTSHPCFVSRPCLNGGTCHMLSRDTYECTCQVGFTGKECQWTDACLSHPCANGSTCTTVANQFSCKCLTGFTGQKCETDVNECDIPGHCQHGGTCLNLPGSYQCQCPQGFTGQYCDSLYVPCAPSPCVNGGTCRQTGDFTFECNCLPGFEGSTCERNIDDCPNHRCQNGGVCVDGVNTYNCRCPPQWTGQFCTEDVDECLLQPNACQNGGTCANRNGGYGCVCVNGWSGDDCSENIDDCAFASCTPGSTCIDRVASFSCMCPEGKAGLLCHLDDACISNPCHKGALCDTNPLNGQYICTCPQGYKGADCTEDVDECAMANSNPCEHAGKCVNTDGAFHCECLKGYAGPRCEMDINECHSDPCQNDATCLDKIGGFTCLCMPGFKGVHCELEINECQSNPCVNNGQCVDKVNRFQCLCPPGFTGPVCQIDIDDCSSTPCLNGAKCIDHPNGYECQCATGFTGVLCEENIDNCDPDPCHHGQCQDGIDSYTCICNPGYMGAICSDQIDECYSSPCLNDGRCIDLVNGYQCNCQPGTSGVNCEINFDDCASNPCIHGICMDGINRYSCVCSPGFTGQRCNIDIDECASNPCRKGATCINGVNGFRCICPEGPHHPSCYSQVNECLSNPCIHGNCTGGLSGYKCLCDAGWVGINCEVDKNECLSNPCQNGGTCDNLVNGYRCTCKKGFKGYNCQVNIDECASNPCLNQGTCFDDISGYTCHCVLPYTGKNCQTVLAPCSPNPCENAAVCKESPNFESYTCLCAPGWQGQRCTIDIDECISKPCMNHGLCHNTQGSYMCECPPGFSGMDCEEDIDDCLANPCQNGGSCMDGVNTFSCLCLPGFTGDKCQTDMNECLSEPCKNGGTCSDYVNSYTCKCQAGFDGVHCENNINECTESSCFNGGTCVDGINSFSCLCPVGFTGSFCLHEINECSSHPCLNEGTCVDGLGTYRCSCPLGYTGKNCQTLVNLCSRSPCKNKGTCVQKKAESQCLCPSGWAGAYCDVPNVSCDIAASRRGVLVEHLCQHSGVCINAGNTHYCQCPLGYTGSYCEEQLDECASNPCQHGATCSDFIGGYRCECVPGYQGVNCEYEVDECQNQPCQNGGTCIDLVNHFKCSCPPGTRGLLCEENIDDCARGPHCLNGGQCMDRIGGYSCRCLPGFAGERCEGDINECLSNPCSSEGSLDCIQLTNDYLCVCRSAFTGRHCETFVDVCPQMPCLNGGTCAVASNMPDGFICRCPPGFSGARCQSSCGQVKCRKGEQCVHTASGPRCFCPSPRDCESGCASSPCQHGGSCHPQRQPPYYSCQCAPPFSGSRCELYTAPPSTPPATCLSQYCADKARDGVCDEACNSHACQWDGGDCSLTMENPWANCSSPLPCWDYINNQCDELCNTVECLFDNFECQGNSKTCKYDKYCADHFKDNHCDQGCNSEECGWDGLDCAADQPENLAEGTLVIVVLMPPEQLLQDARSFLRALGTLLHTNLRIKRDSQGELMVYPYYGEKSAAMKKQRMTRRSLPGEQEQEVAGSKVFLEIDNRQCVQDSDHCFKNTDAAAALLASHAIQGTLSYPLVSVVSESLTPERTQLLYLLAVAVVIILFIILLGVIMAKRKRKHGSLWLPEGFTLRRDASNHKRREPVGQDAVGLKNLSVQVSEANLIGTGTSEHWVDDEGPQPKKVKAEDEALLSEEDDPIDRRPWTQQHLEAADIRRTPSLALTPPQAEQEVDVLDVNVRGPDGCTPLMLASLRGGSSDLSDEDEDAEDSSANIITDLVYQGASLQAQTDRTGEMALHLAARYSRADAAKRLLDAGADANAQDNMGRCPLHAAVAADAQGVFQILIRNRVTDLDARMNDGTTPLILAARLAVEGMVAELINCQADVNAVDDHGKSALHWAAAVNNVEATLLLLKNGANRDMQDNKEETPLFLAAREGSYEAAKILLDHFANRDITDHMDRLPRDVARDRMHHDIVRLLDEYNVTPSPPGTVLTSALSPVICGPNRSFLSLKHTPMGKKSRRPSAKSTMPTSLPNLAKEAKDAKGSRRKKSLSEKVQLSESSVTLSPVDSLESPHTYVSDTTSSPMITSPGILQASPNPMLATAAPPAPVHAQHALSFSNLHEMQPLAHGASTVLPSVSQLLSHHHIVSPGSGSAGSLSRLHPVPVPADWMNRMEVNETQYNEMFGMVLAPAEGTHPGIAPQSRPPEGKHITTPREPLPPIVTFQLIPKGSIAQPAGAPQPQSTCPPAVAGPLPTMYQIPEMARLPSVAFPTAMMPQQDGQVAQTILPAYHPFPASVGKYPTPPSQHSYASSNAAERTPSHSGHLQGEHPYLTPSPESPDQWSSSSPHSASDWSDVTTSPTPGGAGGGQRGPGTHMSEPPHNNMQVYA
Experiment [6] concerns the target Pro-neuregulin-1, membrane-bound isoform (Homo sapiens) (UniProt Q02297). Briefly: small molecules binding neuregulin-1 protein – biochemical, small-molecule microarray, fluorescence 635/667, psychiatric disease protein project, primary screen (AID 1075).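 Further: score combines 667 nm spot fluorescence with signal to noise.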 To be noted: NRG1 binding, 635 nm fluorescence, higher = more signal.
Experiment [7] relates to Neuregulin-1 EGF-like domain. Briefly: small molecules binding NRG1 EGF domain – biochemical, small-molecule microarray, 635 nm fluorescence, primary screen (AID 1081).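 Further: binding of the protein to compounds printed on small-molecule microarray slides.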 To be noted: higher = more signal.
Experiment [8] is described as follows: FRG1 expression reporter modulators in myotubes – cell-based, C2C12 myotubes, firefly/Renilla luciferase, luminescence, FRG1 inhibition for FSHD, primary screen (AID 1084). To be noted: FRG1 promoter luciferase, higher = more signal, called active from +8 up or from −8 down.
A short description of experiment [9]: small molecules captured by biotinylated probe aFST – biochemical, small-molecule microarray, fluorescence 635/667, stem cell growth factor project, primary screen (AID 1086).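 Further: score merges 667 nm fluorescence with signal-to-noise of each printed compound spot.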 To be noted: higher = more signal.
Experiment [10] can be described thus: binders of probe aHhip on microarray, primary screen, stem cell growth factor project, biochemical, small-molecule microarray, fluorescence 635/667 (AID 1087).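 Further: score merges spot fluorescence at 667nm with spot signal to noise ratio.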 To be noted: higher = more signal.
Experiment [11] relates to PRMT1 (protein arginine N-methyltransferase 1). The experiment in a line: small molecules binding arginine methyltransferase PRMT1 – biochemical, small-molecule microarray, 635 nm fluorescence, primary screen (AID 1088).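 Further: binding of Prmt1 protein to compounds spotted on small-molecule microarray slides.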 To be noted: higher = more signal.
A short description of experiment [12]: growth effects on S. cerevisiae YJM789 – YJM789 clinical isolate, OD600, 24 h, basal, primary screen (AID 1089).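 Further: growth of clinical yeast isolate S. cerevisiae YJM 789 seeded 1000 cells per well; test concentration not given here.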 To be noted: higher = more signal, called active from +8 up or from −8 down.
Experiment [13] in a line: S. pombe growth modifiers, basal conditions – strain 972, OD600, 24 h, no modulator, primary screen (AID 1090).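 Further: basal condition with compound alone and no growth modifier present; test concentration not given here.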 To be noted: S. pombe 972 growth, higher = more signal, called active from +8 up or from −8 down.
Experiment [14] can be described thus: budding yeast growth modifiers under rapamycin – strain BY4716, OD600, 96 h, primary screen (AID 1091). Further: test concentration not given here. To be noted: S. cerevisiae BY4716 + rapamycin, higher = more signal, called active from +8 up or from −8 down.
The target of experiment [15] is Torsin-1A-interacting protein 2 (Homo sapiens) (UniProt Q8NFQ8). The experiment in a line: small molecules binding lysate-expressed LULL1 – cell lysate, human LULL1 lysate, 635/667 nm fluorescence, primary screen (AID 1092).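 Further: score merges per-feature 667 nm fluorescence with signal-to-noise.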 To be noted: small-molecule microarray, hLULL1 lysate binding, 635 nm fluorescence; higher = more signal.
Chain of Torsin-1A-interacting protein 2 (Homo sapiens) (Q8NFQ8 whole entry, looked up): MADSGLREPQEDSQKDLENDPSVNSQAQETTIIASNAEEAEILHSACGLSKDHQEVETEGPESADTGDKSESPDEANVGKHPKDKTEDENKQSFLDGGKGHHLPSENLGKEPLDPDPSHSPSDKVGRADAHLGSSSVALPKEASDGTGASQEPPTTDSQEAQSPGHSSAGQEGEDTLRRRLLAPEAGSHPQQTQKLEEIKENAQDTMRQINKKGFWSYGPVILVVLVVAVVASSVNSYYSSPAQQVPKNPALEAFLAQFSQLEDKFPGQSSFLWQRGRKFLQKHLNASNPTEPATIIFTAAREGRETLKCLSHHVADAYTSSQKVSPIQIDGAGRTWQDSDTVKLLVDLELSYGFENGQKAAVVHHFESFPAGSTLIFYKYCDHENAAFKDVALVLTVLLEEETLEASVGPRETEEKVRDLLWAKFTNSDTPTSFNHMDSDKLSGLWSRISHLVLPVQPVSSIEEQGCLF
The nature of experiment [16]: optical density change of DRC41 E. coli – strain DRC41, OD650, 24 h, E. coli filamentation project, primary screen (AID 1093).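 Further: MC1000 strain lacking acrAB efflux and sulA so SOS filamentation is blocked; test concentration not given here.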 To be noted: E. coli DRC41 growth, higher = more signal, called active from +8 up or from −8 down.
The nature of experiment [17]: probe aLefty2 binding to arrayed compounds – biochemical, biotinylated probe, 635/667 nm fluorescence, primary screen (AID 1094).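 Further: score merges spot fluorescence near 667 nm with spot signal-to-noise ratio.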 To be noted: small-molecule microarray, higher = more signal.
Experiment [18] relates to Noggin (protein binding on small-molecule microarray). The experiment in a line: small molecules binding Noggin protein – biochemical, 635/667 nm fluorescence, primary screen (AID 1095).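 Further: score merges 667 nm feature fluorescence with signal to noise over triplicate slides.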 To be noted: 635 nm fluorescence, higher = more signal.
Experiment [19] has as its target Neurogenic locus notch homolog protein 3 (Homo sapiens) (UniProt Q9UM47). Briefly: small molecules binding NOTCH3 protein – biochemical, 635/667 nm fluorescence, primary screen (AID 1096). To be noted: small-molecule microarray, 635 nm fluorescence, higher = more signal.
A short description of experiment [20]: probe aEGFR binding to arrayed compounds – biochemical, biotinylated probe, 635/667 nm fluorescence, primary screen (AID 1097).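 Further: probe is a biotinylated anti-EGFR antibody binding compounds printed on slides; score combines fluorescence near 667 nm and signal to noise of each spot.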 To be noted: small-molecule microarray, higher = more signal.

The structures appear in SMILES notation. Activity calls are given as the source filed them.

Chain of Pro-neuregulin-1, membrane-bound isoform (Homo sapiens) (Q02297 whole entry, looked up, the tested form may be a part, canonical isoform): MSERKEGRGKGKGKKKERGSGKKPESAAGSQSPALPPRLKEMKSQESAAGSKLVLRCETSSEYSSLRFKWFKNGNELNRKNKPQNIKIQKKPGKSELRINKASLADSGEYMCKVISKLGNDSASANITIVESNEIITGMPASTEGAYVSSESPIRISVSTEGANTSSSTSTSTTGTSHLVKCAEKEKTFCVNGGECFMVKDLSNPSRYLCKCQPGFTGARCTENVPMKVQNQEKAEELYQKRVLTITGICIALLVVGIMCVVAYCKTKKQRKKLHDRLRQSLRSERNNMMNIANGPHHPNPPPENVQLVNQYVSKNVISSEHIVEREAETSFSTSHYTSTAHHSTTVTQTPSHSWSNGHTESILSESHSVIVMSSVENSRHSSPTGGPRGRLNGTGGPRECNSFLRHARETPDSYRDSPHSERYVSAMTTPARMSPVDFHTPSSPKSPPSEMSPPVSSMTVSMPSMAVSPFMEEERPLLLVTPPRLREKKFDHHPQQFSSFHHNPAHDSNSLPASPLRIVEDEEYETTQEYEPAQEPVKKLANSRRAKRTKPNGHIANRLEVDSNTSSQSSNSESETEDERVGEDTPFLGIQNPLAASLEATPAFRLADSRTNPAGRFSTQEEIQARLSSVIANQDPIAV

For `CSCC[C@@H]1NC(=O)CC=C[C@@H](C)COC(=O)[C@H](C)COC1=O`, the composite z-score in [1] was -1.1; in [2], 2.81; in experiment [3], -0.355; in experiment [4] it was -1.11; in experiment [5], -0.979; in experiment [6], -1.94. Further, the composite z-score in experiment [7] is -0.169; in [9] it was -0.242; in [10] it was 0.487; in [11], 1.53; in experiment [15] it was -0.265; in [17] it was -0.295. The composite z-score in experiment [18] was found to be 2.11; in experiment [19], 0.883; in [20], 0.702. In addition, the z-score in [8] is -1.13 (inactive); in experiment [12], -2.12 (inactive); in experiment [13] it was -1.99 (inactive); in experiment [14] it was -0.894 (inactive); in experiment [16], 0.453 (inactive).

Take `CO[C@@H]1COC(=O)[C@H](CCSC)NC(=O)CC=C[C@@H](C)COC(=O)[C@@H]2CCCN2C(=O)CC=C[C@H]1C`: the composite z-score in [1] was -0.313; in [2], 2.62; in [3] it was -0.0659; in experiment [4], 0.571; in experiment [5], 0.84; in experiment [6], -0.483. The composite z-score in experiment [7] is 0.926; in experiment [9] it was 0.16; in [10], -0.0618; in [11] it was 0.888; in experiment [15] it was -0.389; in experiment [17], -0.261. Also, the composite z-score is 0.862 in experiment [18], 0.468 in [19] and -0.0675 in experiment [20]. Further, the z-score in experiment [8] is -0.813 (inactive); in experiment [12], -0.0153 (inactive); in [13], -1.33 (inactive); in experiment [14] it was -0.495 (inactive); in experiment [16] it was -0.135 (inactive).

As for `CC(CCC(=O)OC[C@H]1O[C@H](C#Cc2ccccc2)C=C[C@@H]1Oc1ccc(C)cc1)=NOC[C@@H](C)[C@H](OCc1ccccc1)C(C)C`, the composite z-score in experiment [1] is -0.205; in experiment [2] it was -0.0926; in [3] it was -0.121; in experiment [4] it was -0.122; in [5] it was -0.67; in experiment [6], -1.01. In addition, the composite z-score in experiment [7] was -1.05; in experiment [9], -0.114; in [10] it was -0.175; in [11], -0.694; in experiment [15] it was -1.27; in experiment [17], -0.342. The composite z-score is 0.809 in experiment [18], -1.27 in experiment [19] and -0.24 in experiment [20]. In addition, the z-score in [8] was -0.234 (inactive); in [12], -0.78 (inactive); in experiment [13], 0.484 (inactive); in experiment [14] it was -0.468 (inactive); in experiment [16], -0.346 (inactive).

For `CCOC(=O)[C@H](Cc1ccccc1)NC(=O)CCC1CC(OC(=O)NCc2cccc3ccccc23)CC2(CCCC(COC(=O)NCCOc3ccccc3)O2)O1` (stereo not given in full), the composite z-score was -0.591 in experiment [1]; 0.618 in experiment [2]; -0.105 in experiment [3]; 0.133 in experiment [4]; 0.863 in experiment [5]; 0.972 in experiment [6]. Also, the composite z-score in experiment [7] was 0.898; in experiment [9], 0.214; in [10] it was 0.204; in experiment [11], 1.57; in experiment [15], 3.18; in experiment [17], -0.122. For the same compound, the composite z-score was 0.734 in experiment [18], 1.12 in experiment [19] and -0.0828 in experiment [20]. The z-score in experiment [8] is 0.688 (inactive); in experiment [12], -0.851 (inactive); in experiment [13] it was -0.421 (inactive); in experiment [14], -0.792 (inactive); in [16], -0.325 (inactive).

In the case of `C[C@@H]1CC[C@H]2C(=O)OC(Cc3ccccc3)CN2[C@H]1c1ccc(Br)cc1` (stereo not given in full), the composite z-score in [1] was -0.438; in [2] it was -0.441; in experiment [3], -0.156; in experiment [4], 0.578; in [5], -0.125; in [6], 0.485. Also, the composite z-score is 1.01 in experiment [7]; -0.103 in experiment [9]; 0.0373 in experiment [10]; 1.28 in [11]; 1.18 in experiment [15]; -0.0923 in [17]. Moreover, the composite z-score in [18] was 0.151; in [19], 0.0343; in experiment [20], -0.133. For the same compound, the z-score in [8] is -0.156 (inactive); in experiment [12], 0.127 (inactive); in experiment [13], -6.77 (inactive); in [14], -0.624 (inactive); in experiment [16], 0.823 (inactive).

In the case of `COC(=O)[C@H](C)NC(=O)CCC1CC(OC(=O)NCc2ccc3c(c2)OCO3)CC2(CCCC(COC(=O)NCc3ccccc3)O2)O1` (stereo not given in full), the composite z-score in [1] is -0.344; in experiment [2], 0.0374; in experiment [3], 0.0025; in [4] it was 0.721; in experiment [5], 0.748; in experiment [6] it was 0.52. Also, the composite z-score is 0.877 in experiment [7]; 0.0613 in experiment [9]; -0.212 in experiment [10]; 1.23 in experiment [11]; 1.64 in experiment [15]; -0.157 in experiment [17]. Also, the composite z-score was 0.888 in experiment [18], 1.09 in experiment [19] and -0.0234 in experiment [20]. Moreover, the z-score was -0.156 (inactive) in [8]; 0.24 (inactive) in [12]; 0.532 (inactive) in experiment [13]; 0.274 (inactive) in experiment [14]; 0.326 (inactive) in experiment [16].

Take `CCN1C(=O)[C@H]2[C@H]3[C@H](O)[C@H](O)CC(=NO[C@@H]4O[C@H](CO)[C@@H](O)[C@H](O)[C@H]4O)[C@H]3CC[C@H]2C1=O`: the composite z-score in experiment [1] is -0.396; in experiment [2], 1.06; in experiment [3], -0.138; in experiment [4], 0.235; in [5], 1; in [6], 0.259. In addition, the composite z-score in [7] is 0.108; in [9], 0.293; in [10], 0.0274; in experiment [11], -0.26; in experiment [15], -0.127; in experiment [17], -0.204. For the same compound, the composite z-score in experiment [18] was 0.484; in [19], 0.65; in [20], -0.128. For the same compound, the z-score is -1.07 (inactive) in experiment [8]; -0.862 (inactive) in experiment [12]; -0.238 (inactive) in experiment [13]; -0.14 (inactive) in [14]; 0.12 (inactive) in [16].

In the case of `C#CCCCON=C1C[C@@H](O)[C@@H](O)[C@@H]2[C@@H]3C(=O)N(C[C@@H]4CCCO4)C(=O)[C@@H]3CC[C@H]12`, the composite z-score in [1] was -0.444; in experiment [2], 0.368; in [3], -0.168; in experiment [4] it was 0.188; in [5] it was 0.53; in experiment [6], 0.43. In addition, the composite z-score was 0.475 in [7]; 0.0653 in [9]; -0.353 in [10]; 0.81 in [11]; 1.22 in [15]; -0.134 in [17]. Besides, the composite z-score in experiment [18] was 0.463; in experiment [19] it was 0.607; in experiment [20], -0.0828. The z-score in experiment [8] is 0.164 (inactive); in experiment [12] it was 0.426 (inactive); in experiment [13], 0.775 (inactive); in experiment [14], 0.749 (inactive); in [16], 0.397 (inactive).

On to `CCN1C(=O)[C@H]2[C@H]3[C@H](O)[C@H](O)CC(=NO[C@@H]4O[C@H](COC(C)=O)[C@@H](OC(C)=O)[C@H](OC(C)=O)[C@H]4OC(C)=O)[C@@H]3CC[C@H]2C1=O`, for which the composite z-score was -0.665 in experiment [1]; 0.588 in experiment [2]; -0.0319 in experiment [3]; 0.794 in experiment [4]; 0.948 in experiment [5]; 0.357 in [6]. Moreover, the composite z-score in experiment [7] was 1; in [9], 0.054; in experiment [10], -0.0994; in [11] it was 1.29; in experiment [15], 1.05; in experiment [17], 0.015. Further, the composite z-score amounted to 0.597 in experiment [18], 1.03 in experiment [19] and 0.0091 in experiment [20]. Also, the z-score in experiment [8] is 0.186 (inactive); in experiment [12], 0.461 (inactive); in experiment [13] it was 0.208 (inactive); in experiment [14] it was 0.47 (inactive); in experiment [16], 1.16 (inactive).
